This is a sample that favours compounds with a hit; in the whole collection about 32% have one here.
CYP2C9 inhib = blockers of cytochrome P450 2C9 activity – biochemical, luminescence, ADME assay, primary screen; P11712; CYP2C9 Supersomes, luciferin-H conversion; inhibition, % at 5 µM; hit rate 20% among 96,000; AID 777, 2007;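 active = blocking of liver enzyme CYP2C9 beyond about 50% at 5 µM, limit read from the data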
Target sequence (P11712 whole entry, looked up): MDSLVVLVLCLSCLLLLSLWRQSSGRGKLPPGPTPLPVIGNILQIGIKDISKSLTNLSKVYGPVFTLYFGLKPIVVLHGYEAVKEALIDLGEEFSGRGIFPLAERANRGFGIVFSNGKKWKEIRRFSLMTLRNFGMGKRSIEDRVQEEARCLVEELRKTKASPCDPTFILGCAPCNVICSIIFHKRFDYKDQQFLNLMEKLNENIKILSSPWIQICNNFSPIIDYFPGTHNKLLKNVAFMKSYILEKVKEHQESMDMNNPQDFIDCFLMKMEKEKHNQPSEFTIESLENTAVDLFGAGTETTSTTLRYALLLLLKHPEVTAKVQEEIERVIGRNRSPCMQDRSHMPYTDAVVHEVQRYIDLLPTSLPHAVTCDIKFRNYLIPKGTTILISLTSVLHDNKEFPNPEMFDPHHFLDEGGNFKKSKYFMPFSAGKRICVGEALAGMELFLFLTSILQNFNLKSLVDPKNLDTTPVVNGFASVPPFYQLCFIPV
PostGolgi ctrl = growth inhibition of yeast control strain, primary screen, counter-screen for post-Golgi transport modulator project; efflux-deficient yeast background strain, growth absorbance A615, 16 h; inhibition, % at 10 µM; hit rate 5% among 98,000; AID 738, 2007
CYP2C9 act = human CYP2C9 activators, primary screen, biochemical, luminescence. AID 1024, 2008. Cytochrome P450 2C9 (Homo sapiens), P11712. activation factor at 5 µM. hit rate 1.4% among 96,000. recombinant CYP2C9, luciferin-H conversion; stronger effect = higher value; factor 1 = untreated enzyme, 0 = blocked;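 active = activation factor of 2 or more for CYP2C9 at a 5 µM dose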
CYP2C19 inhib = blockers of cytochrome P450 2C19 activity – biochemical, luminescence, ADME assay, primary screen; P33261; CYP2C19 Supersomes, luciferin-H EGE luminescence, 30 min; hit rate 21% among 96,000; inhibition, % at 5 µM; AID 778, 2007;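 active = CYP2C19 inhibition above a set limit at 5 µM in the primary screen, cut at about 50% in these data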
CYP2C19 act = human CYP2C19 activators, primary screen, biochemical, luminescence. Cytochrome P450 2C19 (Homo sapiens), P33261. recombinant CYP2C19, luciferin-H EGE luminescence; stronger effect = higher value; 0 = fully inhibited enzyme, 1 = untreated enzyme. activation factor at 5 µM. 96,000 tested, under 10 active. AID 1025, 2008;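 active = activation factor of at least 2 at 5 µM in the primary screen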
PostGolgi yeast = phenotypic screen on post-Golgi transport, primary screen. post-Golgi transport phenotypic cell assay. hit rate 0.9% among 98,000. inhibition, % at 10 µM;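 also: yeast cells grown in 1536-well plates; yeast grown about 18 h at 30C before absorbance read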
Of the large screens only hits and unclear results are named; the others gave an inactive call. Rule as the data show it, unless noted: active = inhibition above about 30%; inactive = the rest.

CC(CN1CCCCC1)OC(=O)c1cc2ccccc2o1 (stereo unspecified)	none
O=C1CC(N2CCC(O)(c3ccc(Cl)cc3)CC2)C(=O)N1 (stereo unspecified)	none
CC(C)(C)c1ccc(C(=O)/C=C2\NC(=O)CS2)cc1	none
CCCCc1ccc(N2C(=O)[C@@H]3C(CC(N)=O)NC4(C(=O)Nc5ccc(F)cc54)[C@@H]3C2=O)cc1 (stereo partly specified)	none
Cc1ccc(N(CC(=O)NCc2ccc3c(c2)OCO3)S(C)(=O)=O)cc1	CYP2C19 inhib 55
Cc1cccc(NC(=O)C2C(c3ccccc3)C2(Cl)Cl)c1C (stereo unspecified)	none
CC(C)Oc1ccc(CNCC2(O)CCOC(C)(C)C2)cc1 (stereo unspecified)	none (no result: CYP2C9 inhib, CYP2C9 act, CYP2C19 inhib, CYP2C19 act)
O=S(=O)(N/N=C\c1c(F)cccc1Cl)c1ccc(Cl)cc1	CYP2C9 inhib 63.9, CYP2C19 inhib 81.0
O=C(Nc1ccccc1)N(Cc1ccccc1)C1=NCCS1	CYP2C9 inhib 55.6
Cc1cc(C)c(C#N)c(SCC(=O)Nc2ccccc2C(N)=O)n1	none
CCOC(=O)c1cnn(-c2ccccc2)c1-n1cccc1C(=O)C(=O)Nc1ccc(F)cc1	CYP2C9 inhib 75
CCOC(=O)c1c(C)c(C(=O)N(C)C2CCCCC2)c(C)n1C	CYP2C19 inhib 53.6
O=C(NCc1ccc2c(c1)OCO2)C(c1ccco1)N(C(=O)c1csnn1)c1ccccc1 (stereo unspecified)	CYP2C19 inhib 75
O=C(CN(C(=O)c1ccco1)c1cccc(F)c1)NCc1ccc(F)cc1	CYP2C19 inhib 78.4
Cc1ccc2[nH]c(=O)c(CN(CCc3ccccc3)Cc3nnnn3CC3CCCO3)cc2c1 (stereo unspecified)	none (no result: CYP2C9 inhib, CYP2C9 act, CYP2C19 inhib, CYP2C19 act)
COc1ccccc1CNC(=O)c1ccccc1N	CYP2C19 inhib 52.6
CC(C)(C)c1ccc(OCCn2ccccc2=O)cc1	CYP2C19 inhib 70
CCCCNS(=O)(=O)c1ccc(NS(=O)(=O)c2c(C)cc(C)cc2C)cc1	CYP2C9 inhib 98, CYP2C19 inhib 85
O=C(O)c1cn[nH]c1-n1cnnn1	none
CN(CCCNC(=O)COc1cc(=O)n(C)c2ccccc12)Cc1ccccc1	none
CCc1nnc(NC(=O)CSc2ccc(-c3nc4ccccc4[nH]3)cn2)s1	CYP2C9 inhib 50.7
O=C1c2ccccc2C(=O)N1CN(C(=O)COc1ccccc1)c1ccccc1	CYP2C19 inhib 58
O=C(CCNc1ccccc1)c1cccc([N+](=O)[O-])c1	CYP2C19 inhib 67
Cc1cnc(NC(=O)COc2ccccc2Cl)s1	none
CC1CCN(C(=O)CCc2ccc(S(=O)(=O)NC(C)(C)C)cc2)CC1	CYP2C9 inhib 63, CYP2C19 inhib 74
CC1CN(S(=O)(=O)c2cccc(C(=O)OCC(=O)Nc3ccc4c(c3)OCO4)c2)CC(C)O1 (stereo unspecified)	none
Cc1ccc(Nc2cc(C)nn2-c2nc(C)cc(C)n2)cc1	PostGolgi ctrl 38.9
CCCc1cc(=O)oc2cc(C)cc(OCc3nn[nH]n3)c12	none
COc1ccccc1N1CCN(CC(O)c2ccc3cc[nH]c3c2)CC1 (stereo unspecified)	PostGolgi yeast 39
O=C(COc1ccccc1F)NC1CCN(Cc2ccccc2)CC1	PostGolgi yeast 54
Cc1ccc(S(=O)(=O)c2c(C)nn(C(C)(C)C)c2OC(=O)c2ccco2)cc1	CYP2C9 inhib 86.4, CYP2C19 inhib 98.8
Cn1c(-c2ccc(-c3ccccc3)cc2)c[nH]c1=S	CYP2C9 inhib 64, CYP2C19 inhib 89
O=C(CCCN1C(=O)c2ccccc2C1=O)Nc1ccc(Br)cn1	none
CSc1ccc(S(=O)(=O)Nc2ccc(S(=O)(=O)Nc3ccc(C)cc3)cc2)cc1	CYP2C9 inhib 100, CYP2C19 inhib 95
N#Cc1c(NC(=O)CCn2cnc3ccccc3c2=O)oc(-c2ccccc2)c1-c1ccccc1	CYP2C9 inhib 96, CYP2C19 inhib 81
COc1ccccc1/C=N/n1c(C)nnc1-n1nc(C)cc1C	none
O=C(NCc1ccc(F)cc1)C1CCCN(S(=O)(=O)c2cccnc2)C1 (stereo unspecified)	none
COc1ccc(CC(=O)Nc2ccc3c(c2)CCC3)cc1OC	CYP2C19 inhib 81.1
Cc1ccc(-c2nn(CCC(=O)NCC3CCCO3)c(=O)c3ccccc23)cc1 (stereo unspecified)	CYP2C9 inhib 54
Cc1csc(NC(=O)C(Cc2ccccc2)n2cccc2)n1 (stereo unspecified)	CYP2C9 inhib 63
O=C1CCCC2=C1C(c1ccncc1)c1c(nc(SCc3ccccc3Cl)[nH]c1=O)N2 (stereo unspecified)	CYP2C9 inhib 95, CYP2C19 inhib 85
COC(=O)c1cc(=O)n(CCc2ccccc2F)c(=Nc2ccc(F)c(Cl)c2)s1	none
CCOC(=O)N1CCN(CCC(=O)Nc2ccc(OC(F)(F)F)cc2)CC1	none (no result: CYP2C9 inhib, CYP2C9 act, CYP2C19 inhib, CYP2C19 act)
O=C(COC(=O)c1ccccc1)NCc1ccco1	none
O=C(Nc1ccc(CN2CCOCC2)cc1)c1ccc(-c2ccc(Br)cc2)o1	PostGolgi ctrl 60.0
O=C(NCCSCc1c(F)cccc1Cl)c1ccco1	CYP2C9 inhib 75, CYP2C19 inhib 80
COc1ccc(S(=O)(=O)NCCC(=O)NCc2ccccc2)cc1	none
O=P(O)(CCc1ccncc1)CN1CCCCC1	none
Cc1cc(Br)cc2c(C(=O)Nc3c(C)n(C)n(-c4ccccc4)c3=O)cc(-c3cccs3)nc12	CYP2C9 inhib 76, PostGolgi ctrl 39
O=C(CSc1ncn(-c2ccccc2)n1)NCc1ccccc1	none
Cc1onc(-c2ccccc2)c1C(=O)NCc1ccccn1	none
CCN(CC)CCOC(=O)C1c2ccccc2Oc2ccccc21	none
O=C1OC(Nc2ccc(F)cc2F)c2ccccc21 (stereo unspecified)	none
CCCNS(=O)(=O)c1ccc(CCC(=O)N2CCC(C)CC2)cc1	CYP2C9 inhib 52, CYP2C19 inhib 82
COC(=O)c1ccc(C2C(C(=O)OCC(C)C)=C(C)N=C3SCCC(=O)N32)cc1 (stereo unspecified)	CYP2C9 inhib 62, CYP2C19 inhib 76
CCOC(=O)C1=C(C)NC(C)=C(C(=O)OCC)C1C(=O)OCC(=O)N1CCc2ccccc2C1	CYP2C9 inhib 79, CYP2C19 inhib 56
CCOC(=O)N1CCC(NC(=O)c2csc3c2CCCC3)CC1	none
Cc1nn(C)c(C)c1S(=O)(=O)N(CC(=O)NCCN1CCOCC1)c1ccc(C(C)C)cc1	none (no result: CYP2C9 inhib, CYP2C9 act, CYP2C19 inhib, CYP2C19 act)

High-throughput results deposited in PubChem by several laboratories.
